The panel holds about 83,000 compounds, 20% with a hit somewhere; the sample as a whole holds those more often.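 Cell lines were cultured in 96-well plates, exposed to a single compound concentration, and assessed for percent growth 48 hours later.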 A number with no mark means an inactive call. The source made the active and inactive calls. How the source made its calls: active means growth percent below 10; inactive means the rest.
Columns and labels:
Assay in all cases: NCI-60 one-dose screen, 48 h (100 = growth as untreated, 0 = no growth, -100 = all killed)
Conditions in all cases: 10 µM
786-0 renal = tested on: 786-0 renal
MALME-3M melanoma = tested on: MALME-3M melanoma
UACC-257 melanoma = tested on: UACC-257 melanoma
SN12C renal = tested on: SN12C renal
TK-10 renal = tested on: TK-10 renal
ACHN renal = tested on: ACHN renal
CAKI-1 renal = tested on: CAKI-1 renal
A498 renal = tested on: A498 renal
RPMI-8226 leukemia = tested on: RPMI-8226 leukemia
OVCAR-8 ovarian = tested on: OVCAR-8 ovarian
OVCAR-5 ovarian = tested on: OVCAR-5 ovarian
SK-OV-3 ovarian = tested on: SK-OV-3 ovarian
IGROV1 ovarian = tested on: IGROV1 ovarian
OVCAR-3 ovarian = tested on: OVCAR-3 ovarian
NCI/ADR-RES ovarian = tested on: NCI/ADR-RES ovarian
T-47D breast = tested on: T-47D breast
BT-549 breast = tested on: BT-549 breast
MDA-MB-435 melanoma = tested on: MDA-MB-435 melanoma
MCF7 breast = tested on: MCF7 breast
HCT-116 colon = tested on: HCT-116 colon

| SMILES | growth (786-0 renal) [%] | growth (MALME-3M melanoma) [%] | growth (UACC-257 melanoma) [%] | growth (SN12C renal) [%] | growth (TK-10 renal) [%] | growth (ACHN renal) [%] | growth (CAKI-1 renal) [%] | growth (A498 renal) [%] | growth (RPMI-8226 leukemia) | growth (OVCAR-8 ovarian) [%] | growth (OVCAR-5 ovarian) [%] | growth (SK-OV-3 ovarian) [%] | growth (IGROV1 ovarian) [%] | growth (OVCAR-3 ovarian) [%] | growth (NCI/ADR-RES ovarian) [%] | growth (T-47D breast) [%] | growth (BT-549 breast) [%] | growth (MDA-MB-435 melanoma) [%] | growth (MCF7 breast) | growth (HCT-116 colon) [%] |
| --- | --- | --- | --- | --- | --- | --- | --- | --- | --- | --- | --- | --- | --- | --- | --- | --- | --- | --- | --- | --- |
| CN(C)CCc1cn(C2CCC2)c2cccc(O)c12 | 50 | 46.5 | 41.8 | 68 | 103 | 84.6 | 42.3 | 95 | 24.4% | 96.6 | 79.8 | 92.9 | 84.2 | 93.6 | 74.3 | 69.9 | 68.1 | 45.9 | 22.4% | 31.6 |
| O=C(/C=C/c1ccc(Cl)cc1)c1nc2ccccc2n1Cc1ccc(Br)cc1 | 38.9 | 71.5 | 71 | 52.9 | 93.7 | 51.1 | 57.4 | 115 | -13.4% (active) | 66 | 89.9 | 94.7 | 52.4 | 38.2 | 62.6 | 28 | 37.2 | 54.2 | 9.41% (active) | 33.1 |
| CCOC(=O)C1=C(Nc2ccccc2)C(=O)OC12C(=O)Nc1ccccc12 (stereo not given) | 108 | 102 | 101 | 110 | 137 | 107 | 82.6 | 120 | 104% | 105 | 103 | 104 | 102 | 104 | 107 | 110 | 103 | 108 | 95.6% | 109 |
